{
  "source": "PubChem BioAssay (NCI)",
  "assay_in_all_cases": "NCI-60 one-dose screen, 48 h (100 = growth as untreated, 0 = no growth, -100 = all killed)",
  "conditions_in_all_cases": "10 µM unless noted",
  "key": {"[1]": {"system": "T-47D breast"}, "[2]": {"system": "BT-549 breast"}, "[3]": {"system": "MDA-MB-435 melanoma"}, "[4]": {"system": "SW-620 colon"}, "[5]": {"system": "MCF7 breast"}, "[6]": {"system": "HCT-116 colon"}, "[7]": {"system": "HCC-2998 colon"}, "[8]": {"system": "KM12 colon"}},
  "note": "Values joined by “and” are separate entries in the source; they are usually repeats but may differ in a detail not shown here. Identical values can stand only once. About 83,000 compounds went through this panel and 20% of them were active in at least one assay; those are over-represented in the sample as a whole.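 Percent growth is the endpoint: 0 to 100 indicates growth inhibition (40 means 60% inhibition), 0 means no net growth, and negative values indicate cell death.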 A number with no mark means an inactive call. Active and inactive are the calls of the source. How the source made its calls: active means growth percent below 10; inactive means the rest.",
  "data": [
    {"smiles": "O=C(CN1C(=O)S/C(=C\\C(Cl)=C\\c2ccccc2)C1=O)NC1C=CS(=O)(=O)C1", "note": "(centres undefined)", "values": [
      {"measurement": "growth", "setting": "[1]", "result": "4.56% (active)"},
      {"measurement": "growth", "setting": "[2]", "result": "2.33% (active)"},
      {"measurement": "growth", "setting": "[3]", "result": "-31.4% (active)"},
      {"measurement": "growth", "setting": "[4]", "result": "-36.4% (active)"},
      {"measurement": "growth", "setting": "[5]", "result": 11.1, "unit": "%"},
      {"measurement": "growth", "setting": "[6]", "result": "-62.3% (active)"},
      {"measurement": "growth", "setting": "[7]", "result": 65.6, "unit": "%"},
      {"measurement": "growth", "setting": "[8]", "result": 16.4, "unit": "%"}
    ]},
    {"smiles": "CCCCCO/N=C\\c1c2c(O)c3c(O)c(C)c4c(c3c1O)C(=O)C(C)(O/C=C\\C(OC)C(C)C(OC(C)=O)C(C)C(O)C(C)C(O)C(C)/C=C\\C=C(\\C)C(=O)N2)O4", "note": "(centres undefined)", "values": [
      {"measurement": "growth", "setting": "[1]", "result": 26.8, "unit": "%"},
      {"measurement": "growth", "setting": "[2]", "result": 33.1, "unit": "%"},
      {"measurement": "growth", "setting": "[3]", "result": 15.8, "unit": "%"},
      {"measurement": "growth", "setting": "[4]", "result": 18.3, "unit": "%"},
      {"measurement": "growth", "setting": "[5]", "result": 17, "unit": "%"},
      {"measurement": "growth", "setting": "[6]", "result": "9.51% (active)"},
      {"measurement": "growth", "setting": "[7]", "result": "6.51% (active)"},
      {"measurement": "growth", "setting": "[8]", "result": 17.3, "unit": "%"}
    ]},
    {"smiles": "COc1ccc(Oc2nc(Nc3ccc(N4CCOCC4)cc3)ncc2NC(=O)c2cc(OC)cc(OC)c2)cc1", "values": [
      {"measurement": "growth", "setting": "[1]", "result": 93.6, "unit": "%"},
      {"measurement": "growth", "setting": "[2]", "result": 90.1, "unit": "%"},
      {"measurement": "growth", "setting": "[3]", "result": 40.4, "unit": "%"},
      {"measurement": "growth", "setting": "[4]", "result": 71.4, "unit": "%"},
      {"measurement": "growth", "setting": "[5]", "result": 76.9, "unit": "%"},
      {"measurement": "growth", "setting": "[6]", "result": 87.9, "unit": "%"},
      {"measurement": "growth", "setting": "[7]", "result": 98.4, "unit": "%"},
      {"measurement": "growth", "setting": "[8]", "result": 79.3, "unit": "%"}
    ]},
    {"smiles": "O=C(NNc1ccccc1)c1ncc[nH]1", "values": [
      {"measurement": "growth", "setting": "[1]", "result": 43.6, "unit": "%"},
      {"measurement": "growth", "setting": "[2]", "result": 101, "unit": "%"},
      {"measurement": "growth", "setting": "[3]", "result": 24.2, "unit": "%"},
      {"measurement": "growth", "setting": "[4]", "result": 60.7, "unit": "%"},
      {"measurement": "growth", "setting": "[5]", "result": 56.5, "unit": "%"},
      {"measurement": "growth", "setting": "[6]", "result": 64.4, "unit": "%"},
      {"measurement": "growth", "setting": "[7]", "result": 60.6, "unit": "%"},
      {"measurement": "growth", "setting": "[8]", "result": 29.5, "unit": "%"}
    ]},
    {"smiles": "CCOC(=O)c1ccc(Nc2ncnc3c2cnn3-c2cccc(F)c2)cc1", "values": [
      {"measurement": "growth", "setting": "[1]", "result": 100, "unit": "%"},
      {"measurement": "growth", "setting": "[2]", "result": 100, "unit": "%"},
      {"measurement": "growth", "setting": "[3]", "result": 103, "unit": "%"},
      {"measurement": "growth", "setting": "[4]", "result": 99.8, "unit": "%"},
      {"measurement": "growth", "setting": "[5]", "result": 95, "unit": "%"},
      {"measurement": "growth", "setting": "[6]", "result": 99.3, "unit": "%"},
      {"measurement": "growth", "setting": "[7]", "result": 104, "unit": "%"},
      {"measurement": "growth", "setting": "[8]", "result": 99.3, "unit": "%"}
    ]},
    {"smiles": "N#CC(Cc1cccc2ccccc12)c1cc2ccccc2[nH]1", "note": "(centres undefined)", "values": [
      {"measurement": "growth", "setting": "[1]", "result": 83.8, "unit": "%"},
      {"measurement": "growth", "setting": "[2]", "result": 90.1, "unit": "%"},
      {"measurement": "growth", "setting": "[3]", "result": 102, "unit": "%"},
      {"measurement": "growth", "setting": "[4]", "result": 89.3, "unit": "%"},
      {"measurement": "growth", "setting": "[5]", "result": 82.5, "unit": "%"},
      {"measurement": "growth", "setting": "[6]", "result": 83.7, "unit": "%"},
      {"measurement": "growth", "setting": "[7]", "result": 99.2, "unit": "%"},
      {"measurement": "growth", "setting": "[8]", "result": 88, "unit": "%"}
    ]},
    {"smiles": "COc1ccc(C/C(C)=C(/c2ccc(OCCN3CCCC3)cc2)c2ccc(OC(=O)NCc3ccccc3)cc2)cc1", "values": [
      {"measurement": "growth", "setting": "[1]", "result": 51, "unit": "%"},
      {"measurement": "growth", "setting": "[2]", "result": 82.5, "unit": "%"},
      {"measurement": "growth", "setting": "[3]", "result": 73, "unit": "%"},
      {"measurement": "growth", "setting": "[4]", "result": 95.3, "unit": "%"},
      {"measurement": "growth", "setting": "[5]", "result": 30.7, "unit": "%"},
      {"measurement": "growth", "setting": "[6]", "result": 39.6, "unit": "%"},
      {"measurement": "growth", "setting": "[7]", "result": 87.8, "unit": "%"},
      {"measurement": "growth", "setting": "[8]", "result": 90.7, "unit": "%"}
    ]},
    {"smiles": "COc1cc(CO)cc2cc3ccccc3nc12", "values": [
      {"measurement": "growth", "setting": "[1]", "result": 101, "unit": "%"},
      {"measurement": "growth", "setting": "[2]", "result": 102, "unit": "%"},
      {"measurement": "growth", "setting": "[3]", "result": 104, "unit": "%"},
      {"measurement": "growth", "setting": "[4]", "result": 102, "unit": "%"},
      {"measurement": "growth", "setting": "[5]", "result": 79.9, "unit": "%"},
      {"measurement": "growth", "setting": "[6]", "result": 98.5, "unit": "%"},
      {"measurement": "growth", "setting": "[7]", "result": 106, "unit": "%"},
      {"measurement": "growth", "setting": "[8]", "result": 102, "unit": "%"}
    ]},
    {"smiles": "Nc1ccccc1SC(CC(=O)c1ccccc1)c1ccc([N+](=O)[O-])cc1", "note": "(centres undefined)", "values": [
      {"measurement": "growth", "setting": "[1]", "result": "93.5% and 78.4%"},
      {"measurement": "growth", "setting": "[2]", "result": "83.6% and 86.4%"},
      {"measurement": "growth", "setting": "[3]", "result": "101% and 87.2%"},
      {"measurement": "growth", "setting": "[4]", "result": "51.9% and 45.8%"},
      {"measurement": "growth", "setting": "[5]", "result": "33% and 21.6%"},
      {"measurement": "growth", "setting": "[6]", "result": "-87.1% (active) and -80.5% (active)"},
      {"measurement": "growth", "setting": "[7]", "result": 101, "unit": "%"},
      {"measurement": "growth", "setting": "[8]", "result": "79.1% and 31.5%"}
    ]},
    {"smiles": "CCOc1nc(-c2ccccc2)cc2c(O)c(C(=O)N/N=C/c3ccc(N(C)C)cc3)[nH]c(=O)c12", "values": [
      {"measurement": "growth", "setting": "[1]", "result": 218, "unit": "%"},
      {"measurement": "growth", "setting": "[2]", "result": 125, "unit": "%"},
      {"measurement": "growth", "setting": "[3]", "result": 118, "unit": "%"},
      {"measurement": "growth", "setting": "[4]", "result": 97.8, "unit": "%"},
      {"measurement": "growth", "setting": "[5]", "result": 92.9, "unit": "%"},
      {"measurement": "growth", "setting": "[6]", "result": 112, "unit": "%"},
      {"measurement": "growth", "setting": "[7]", "result": "-14.8% (active)"},
      {"measurement": "growth", "setting": "[8]", "result": 109, "unit": "%"}
    ]},
    {"smiles": "Cc1cc2nc(C(Cl)Cl)nc(-c3ccc(Cl)cc3)n2n1", "values": [
      {"measurement": "growth", "setting": "[1]", "result": 27.4, "unit": "%"},
      {"measurement": "growth", "setting": "[2]", "result": 52.5, "unit": "%"},
      {"measurement": "growth", "setting": "[3]", "result": "-25.2% (active)"},
      {"measurement": "growth", "setting": "[4]", "result": "-36.6% (active)"},
      {"measurement": "growth", "setting": "[5]", "result": "2.98% (active)"},
      {"measurement": "growth", "setting": "[6]", "result": "-2.01% (active)"},
      {"measurement": "growth", "setting": "[7]", "result": "-77% (active)"},
      {"measurement": "growth", "setting": "[8]", "result": "-27.2% (active)"}
    ]},
    {"smiles": "CC12CCC(C(=O)CC1=O)C2(C)C", "note": "(centres undefined)", "values": [
      {"measurement": "growth", "setting": "[1]", "result": "105% and 93.4%"},
      {"measurement": "growth", "setting": "[2]", "result": "110% and 104%"},
      {"measurement": "growth", "setting": "[3]", "result": "106% and 110%"},
      {"measurement": "growth", "setting": "[4]", "result": "105% and 109%"},
      {"measurement": "growth", "setting": "[5]", "result": "103% and 98.4%"},
      {"measurement": "growth", "setting": "[6]", "result": "106% and 97.1%"},
      {"measurement": "growth", "setting": "[7]", "result": "108% and 98.5%"},
      {"measurement": "growth", "setting": "[8]", "result": "108% and 101%"}
    ]},
    {"smiles": "O=C(/C=C\\c1ccc(Cl)c(Cl)c1)c1ccccc1", "values": [
      {"measurement": "growth", "setting": "[1]", "result": "77.4% and 86.9%"},
      {"measurement": "growth", "setting": "[2]", "result": 103, "unit": "%"},
      {"measurement": "growth", "setting": "[3]", "result": "70.5% and 100%"},
      {"measurement": "growth", "setting": "[4]", "result": "31.9% and 95.1%"},
      {"measurement": "growth", "setting": "[5]", "result": "18.8% and 28.2%"},
      {"measurement": "growth", "setting": "[6]", "result": "22.7% and 62.1%"},
      {"measurement": "growth", "setting": "[7]", "result": "95.2% and 104%"},
      {"measurement": "growth", "setting": "[8]", "result": 96.6, "unit": "%"}
    ]}
  ]
}
